Results published in PubChem BioAssay (NCATS).
“And” between values parts separate entries of the source, which are not always exact repeats. Identical values can stand only once. Results filed as inconclusive are left out. The source made the active and inactive calls. Unless noted, the call rests on the fitted dose curve.

Tests used:
[1] = Cell Viability - LYMP2-003 (AID 965; active means well fitted curve in the direction sought with a large enough effect; an effect the other way counts as inactive or inconclusive;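 further: cells exposed to compounds for 24 h before reading; nearly all actives have a fitted effect of over 50% in size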; further: potency means the concentration at half of the fitted maximal effect)
Method in brief: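 Human lymphoblastoid LYMP2-003 cells, 2500/well, exposed to compounds for 24 h at 37 C in complete medium. Viability read as intracellular ATP by CellTiter-Glo luminescence; AC50 from Hill-equation fits of qHTS concentration-response data.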

[2] = Cell Viability - LYMP2-005 (AID 967; active means well fitted curve in the direction sought with a large enough effect; an effect the other way counts as inactive or inconclusive;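 further: series mostly up to about 92 µM; plate controls were DMSO only for no effect and 92 µM tetraoctylammonium bromide control for full effect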)
Method in brief: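 Human lymphoblastoid LYMP2-005 cells, 2,500 per well in complete medium, rested 5 h at 37C then compound-treated 24 h at 37C. Intracellular ATP read by CellTiter-Glo luminescence after 30 min at room temperature; AC50 from Hill-equation fits of concentration-response data.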

[3] = Cell Viability - LYMP2-015 (AID 971; active means well fitted curve in the direction sought with a large enough effect; an effect the other way counts as inactive or inconclusive; further: nearly all actives have a fitted effect of over 55% in size; further: potency means the concentration at half of the fitted maximal effect)
Method in brief: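 Human lymphoblastoid cells (2500/well) in complete medium were preincubated 5 hr at 37 C, then compound-treated 24 hr at 37 C. Intracellular ATP was read by CellTiter-Glo luminescence after 30 min at room temperature; AC50 came from Hill-equation concentration-response fits.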

[4] = Cell Viability - LYMP2-020 (AID 986; active means well fitted curve in the direction sought with a large enough effect; an effect the other way counts as inactive or inconclusive;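 further: series mostly up to about 92 µM; plate controls were DMSO only for no effect and tetraoctylammonium bromide at 92 µM for full effect; nearly all actives have a fitted effect of over 55% in size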)
Method in brief: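 Human lymphoblastoid cells, 2500/well, were pre-incubated 5 hr at 37 C, then exposed to compounds for 24 hr at 37 C in complete medium. Intracellular ATP was read by CellTiter-Glo luminescence, and AC50 was derived by Hill fitting of concentration-response data.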

[5] = biological target: Estrogen receptor (Homo sapiens) (UniProt P03372); assay: qHTS assay for small molecule agonists of estrogen receptor alpha signaling (AID 588514); further: nearly all actives have a fitted effect of over 70% in size; further: potency means the concentration at half of the fitted maximal effect;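 on activation: 0% = vehicle only and 100% = reference agonist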
Chain of Estrogen receptor (Homo sapiens) (P03372 whole entry, looked up): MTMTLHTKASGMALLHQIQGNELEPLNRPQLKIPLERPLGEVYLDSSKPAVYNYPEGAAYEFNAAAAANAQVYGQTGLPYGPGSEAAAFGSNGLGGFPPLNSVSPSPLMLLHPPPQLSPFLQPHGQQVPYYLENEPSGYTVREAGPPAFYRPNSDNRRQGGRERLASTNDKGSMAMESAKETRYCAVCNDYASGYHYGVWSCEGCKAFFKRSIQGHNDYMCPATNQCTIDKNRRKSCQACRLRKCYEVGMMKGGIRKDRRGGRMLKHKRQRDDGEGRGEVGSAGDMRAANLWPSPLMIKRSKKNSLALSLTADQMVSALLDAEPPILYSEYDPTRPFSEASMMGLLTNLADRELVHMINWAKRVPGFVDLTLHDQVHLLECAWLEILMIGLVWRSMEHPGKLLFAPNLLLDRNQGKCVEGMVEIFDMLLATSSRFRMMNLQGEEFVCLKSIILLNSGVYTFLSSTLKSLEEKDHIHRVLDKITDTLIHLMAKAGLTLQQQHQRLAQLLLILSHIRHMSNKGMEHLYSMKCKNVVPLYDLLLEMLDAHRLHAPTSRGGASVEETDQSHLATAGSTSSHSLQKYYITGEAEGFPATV
Method in brief: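 ER-alpha-UAS-bla GripTite HEK 293 cells in medium with 2% charcoal/dextran-treated FBS were treated with compound titrations at 37 C for 18 hrs; beta-lactamase reporter read by CCF4 fluorescence after 2 hrs at RT.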

[6] = biological target: Bile acid receptor (Homo sapiens) (UniProt Q96RI1); assay: qHTS assay for small molecule antagonists of farnesoid X receptor signaling (AID 588526); further: on the % scale 0 is the no-effect control and ±100 the full control effect
Chain of Bile acid receptor (Homo sapiens) (Q96RI1 whole entry, looked up): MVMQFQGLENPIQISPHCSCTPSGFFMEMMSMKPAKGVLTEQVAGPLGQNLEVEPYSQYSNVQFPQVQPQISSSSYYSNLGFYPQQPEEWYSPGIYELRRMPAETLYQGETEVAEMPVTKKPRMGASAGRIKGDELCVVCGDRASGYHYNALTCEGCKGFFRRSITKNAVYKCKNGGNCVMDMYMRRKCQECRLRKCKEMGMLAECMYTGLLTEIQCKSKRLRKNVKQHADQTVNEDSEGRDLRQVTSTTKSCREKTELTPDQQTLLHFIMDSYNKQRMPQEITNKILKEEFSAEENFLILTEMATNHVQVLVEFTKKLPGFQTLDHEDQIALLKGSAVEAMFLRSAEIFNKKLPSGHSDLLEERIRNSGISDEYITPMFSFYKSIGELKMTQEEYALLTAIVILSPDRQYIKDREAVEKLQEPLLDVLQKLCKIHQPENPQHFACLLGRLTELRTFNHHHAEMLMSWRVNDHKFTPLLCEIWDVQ
Method in brief: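 Antagonist mode: titrated compounds tested against chenodeoxycholic acid stimulation (normalized to 50 uM CDCA and DMSO) in GeneBLAzer HEK293T cells for 16 h. Beta-lactamase read by CCF4 fluorescence; IC50 from Hill fits.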

[7] = biological target: Glucocorticoid receptor (Homo sapiens) (UniProt P04150); assay: qHTS assay for small molecule agonists of glucocorticoid receptor signaling (AID 588532; active means well fitted curve in the direction sought with a large enough effect in the signal ratio, with a control signal flat; the % refers to the signal ratio;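 further: 100% = dexamethasone at 0.1 µM and 0% = DMSO only wells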); details: HeLa MMTV-bla, beta-lactamase ratio, agonist, 18 h; stronger effect = higher value; percent of dexamethasone control, DMSO zero
Chain of Glucocorticoid receptor (Homo sapiens) (P04150 whole entry, looked up): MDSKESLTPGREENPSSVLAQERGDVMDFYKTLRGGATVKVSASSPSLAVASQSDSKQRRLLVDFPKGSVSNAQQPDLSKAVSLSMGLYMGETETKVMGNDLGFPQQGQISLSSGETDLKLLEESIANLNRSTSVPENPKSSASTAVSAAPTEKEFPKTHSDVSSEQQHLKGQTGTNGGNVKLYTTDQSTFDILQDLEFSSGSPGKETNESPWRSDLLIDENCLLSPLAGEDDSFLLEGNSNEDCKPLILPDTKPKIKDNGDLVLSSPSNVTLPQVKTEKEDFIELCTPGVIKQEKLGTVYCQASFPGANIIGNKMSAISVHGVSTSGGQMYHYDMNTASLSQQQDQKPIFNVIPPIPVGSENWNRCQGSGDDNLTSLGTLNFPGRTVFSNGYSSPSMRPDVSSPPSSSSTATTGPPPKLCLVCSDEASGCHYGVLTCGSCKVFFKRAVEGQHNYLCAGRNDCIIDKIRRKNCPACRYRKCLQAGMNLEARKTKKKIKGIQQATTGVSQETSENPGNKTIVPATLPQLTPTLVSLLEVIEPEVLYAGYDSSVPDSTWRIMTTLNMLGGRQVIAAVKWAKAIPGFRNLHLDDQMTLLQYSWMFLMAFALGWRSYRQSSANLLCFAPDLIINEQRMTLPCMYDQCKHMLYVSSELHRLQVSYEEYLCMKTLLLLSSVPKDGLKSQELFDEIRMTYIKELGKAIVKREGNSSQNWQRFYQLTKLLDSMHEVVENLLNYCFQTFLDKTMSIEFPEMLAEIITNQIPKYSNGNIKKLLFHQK
Method in brief: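 MMTV-bla HeLa beta-lactamase reporter cells in 1% charcoal/dextran FBS medium, compounds up to 92 uM for 18 h at 37 C, CCF4 readout; normalized to 0.1 uM dexamethasone (100%), EC50 and efficacy from Hill fits.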

[8] = qHTS assay for small molecule antagonists of peroxisome proliferator-activated receptor delta signaling (AID 588535; active means well fitted inhibition curve with a large enough effect in the signal ratio, with a control signal flat, not every such curve was filed as active; the % refers to the signal ratio;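 on max response: cells co-treated with a PPAR-delta agonist as stimulator during compound exposure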); details: HEK293T PPARd-UAS-bla, beta-lactamase FRET ratio, 18 h; 460 nm channel
Method in brief: (§1)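 Cells were seeded at 4000 per well in assay medium containing 2% charcoal/dextran FBS and held 5 hrs at 37 C. Compounds were then added for 18 hrs. CCF4 substrate was applied for 2 hrs at room temperature before fluorescence reading.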

[9] = biological target: Peroxisome proliferator-activated receptor delta (Homo sapiens) (UniProt Q03181); assay: as above
Chain of Peroxisome proliferator-activated receptor delta (Homo sapiens) (Q03181 whole entry, looked up): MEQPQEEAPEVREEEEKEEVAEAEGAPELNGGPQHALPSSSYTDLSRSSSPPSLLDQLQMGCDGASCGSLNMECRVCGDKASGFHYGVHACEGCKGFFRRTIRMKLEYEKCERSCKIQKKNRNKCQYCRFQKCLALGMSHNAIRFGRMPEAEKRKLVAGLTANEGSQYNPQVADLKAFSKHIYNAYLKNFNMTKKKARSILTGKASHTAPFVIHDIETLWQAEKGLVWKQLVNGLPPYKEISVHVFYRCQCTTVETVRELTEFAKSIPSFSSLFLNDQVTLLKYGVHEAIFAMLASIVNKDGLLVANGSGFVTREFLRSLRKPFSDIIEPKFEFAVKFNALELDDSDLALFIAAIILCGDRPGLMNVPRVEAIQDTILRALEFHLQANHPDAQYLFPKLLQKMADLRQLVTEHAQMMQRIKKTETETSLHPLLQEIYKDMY
Method in brief: as §1

[10] = biological target: Peroxisome proliferator-activated receptor gamma (Homo sapiens) (UniProt P37231); assay: qHTS assay for small molecule agonists of peroxisome proliferator-activated receptor gamma signaling (AID 588536; active means well fitted curve in the direction sought with a large enough effect in the signal ratio, with a control signal flat, not every such curve was filed as active; the % refers to the signal ratio;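 further: 0% = DMSO basal wells and 100% = rosiglitazone at 2 µM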)
Chain of Peroxisome proliferator-activated receptor gamma (Homo sapiens) (P37231 whole entry, looked up): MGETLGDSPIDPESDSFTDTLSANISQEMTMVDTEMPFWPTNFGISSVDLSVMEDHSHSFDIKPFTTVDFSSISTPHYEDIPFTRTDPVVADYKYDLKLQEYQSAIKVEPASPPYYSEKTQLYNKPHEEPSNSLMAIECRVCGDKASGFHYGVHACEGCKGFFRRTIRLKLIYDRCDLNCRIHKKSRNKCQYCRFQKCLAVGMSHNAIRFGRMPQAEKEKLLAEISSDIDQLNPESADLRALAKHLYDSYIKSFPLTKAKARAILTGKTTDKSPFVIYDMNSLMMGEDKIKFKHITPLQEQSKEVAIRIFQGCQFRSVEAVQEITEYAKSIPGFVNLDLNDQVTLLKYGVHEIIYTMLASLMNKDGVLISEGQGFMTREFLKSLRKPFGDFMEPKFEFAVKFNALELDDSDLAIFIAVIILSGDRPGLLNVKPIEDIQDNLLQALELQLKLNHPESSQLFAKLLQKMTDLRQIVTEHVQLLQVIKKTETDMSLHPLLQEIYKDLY
Method in brief: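 Test agents, titrated, stimulated HEK293 UAS-bla cells overnight (16 h, 37 C). Substrate CCF4 was then added for two hours at room temperature before fluorescence reading.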

[11] = biological target: Peroxisome proliferator-activated receptor gamma (Homo sapiens) (UniProt P37231); assay: qHTS assay for small molecule antagonists of peroxisome proliferator-activated receptor gamma signaling (AID 588537; active means well fitted inhibition curve with a large enough effect in the signal ratio, with a control signal flat, not every such curve was filed as active; the % refers to the signal ratio;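 further: reporter cells co-stimulated with 50 nM rosiglitazone agonist during compound treatment; % of control where 0% means no effect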)
Method in brief: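 Step one: plate 3000 HEK293 UAS-bla cells per well in medium with 1% stripped serum and hold 6-6.5 h at 37 C. Step two: add compound and 50 nM agonist for 16 h. Step three: CCF4 loading, fluorescence read.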

[12] = biological target: Vitamin D3 receptor (Homo sapiens) (UniProt P11473); assay: qHTS assay for small molecule antagonists of vitamin D receptor signaling (AID 588541);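 further: receptor activated by calcitriol during compound treatment; series mostly up to about 77 µM; on the % scale 0 is the no-effect control and ±100 the full control effect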
Chain of Vitamin D3 receptor (Homo sapiens) (P11473 whole entry, looked up): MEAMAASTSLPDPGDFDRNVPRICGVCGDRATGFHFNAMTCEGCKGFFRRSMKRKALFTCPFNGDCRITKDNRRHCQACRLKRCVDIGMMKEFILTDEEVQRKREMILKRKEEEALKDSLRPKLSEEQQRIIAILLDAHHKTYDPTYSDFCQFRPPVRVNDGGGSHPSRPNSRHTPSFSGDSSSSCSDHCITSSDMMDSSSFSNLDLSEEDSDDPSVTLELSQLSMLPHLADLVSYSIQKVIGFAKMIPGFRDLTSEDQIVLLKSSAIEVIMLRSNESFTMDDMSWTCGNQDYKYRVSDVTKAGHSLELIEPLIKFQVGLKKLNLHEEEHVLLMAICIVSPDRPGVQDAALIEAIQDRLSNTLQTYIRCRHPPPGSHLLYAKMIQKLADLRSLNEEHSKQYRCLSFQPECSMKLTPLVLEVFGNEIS
Method in brief: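 VDR-UAS-bla HEK293T cells in 2% charcoal-stripped FBS were stimulated with 1-alpha,25-dihydroxyvitamin D3 (3 nM final) plus compound for 16 h at 37 C. The beta-lactamase CCF4 readout was normalized to 50 nM agonist and DMSO, and Hill fits gave IC50.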

[13] = biological target: Vitamin D3 receptor (Homo sapiens) (UniProt P11473); assay: qHTS assay for small molecule agonists of vitamin D receptor signaling (AID 588543);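 further: 0% = DMSO basal and 100% = reference agonist control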
Method in brief: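 VDR-UAS-bla HEK293T cells, 2000/well, 2% charcoal-stripped FBS; compound titration 16 h at 37 C; CCF4 beta-lactamase ratio read. Normalized to 50 nM 1-alpha,25-dihydroxyvitamin D3 (100%) and DMSO; Hill fit gives EC50, efficacy.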

[14] = qHTS assay for small molecule agonists of the antioxidant response element (ARE) signaling pathway (AID 651741; active means well fitted activation curve with a large enough effect in the signal ratio; the % refers to the signal ratio; further: % of control where 0% means no effect)
Method in brief: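 HepG2 ARE-bla cells plated at 2,000 cells/well and incubated 5 h at 37 C/5% CO2 received 23 nL compound in DMSO. After 16 h at 37 C, LiveBLAzer B/G FRET substrate was applied for 2 h at room temperature and fluorescence read.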

[15] = qHTS assay for small molecule disruptors of the mitochondrial membrane potential - 1 hr assay (AID 651754); further: on the % scale 0 is the no-effect control and ±100 the full control effect; nearly all actives have a fitted effect of over 35% in size
Method in brief: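 HepG2 cells, attached overnight at 37C, were exposed to compound or DMSO vehicle for 1 hr at 37C, 5% CO2, then stained with Mito-MPS dye for 30 min. Red aggregate versus green monomer fluorescence reports membrane potential.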

[16] = qHTS assay to identify small molecules that stimulate interleukin-8 (IL-8) secretion (AID 651758; active means well fitted activation curve with a large enough effect in the signal ratio; the % refers to the signal ratio; further: 0% is about no effect)
Method in brief: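 THP-1 cells (2000/well) exposed to compound 16 h at 37 C; secreted IL-8 then detected by HTRF with cryptate- and XL665-labelled anti-IL-8 antibody pair after 1-3 h at room temperature.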

[17] = qHTS assay for small molecule activators of the human pregnane X receptor (PXR) signaling pathway (AID 720659; call rule not given here; further: 0% is about no effect)
[18] = Cellular Toxicity (caspase-3) HUV-EC-C (AID 656; active means well fitted curve in the direction sought with a large enough effect; an effect the other way counts as inactive or inconclusive;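 further: 0% = DMSO basal and 100% = 100 µM tamoxifen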)
Method in brief: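 HUV-EC-C cells (1000/well) in complete medium, compound-treated 16 h at 37 °C; caspase-3/7 activity read by Caspase-Glo 3/7 luminescence. Normalized to DMSO (basal) and 100 uM tamoxifen (100%); AC50 from Hill-equation concentration-response fits.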

[19] = qHTS assay for small molecule activators of the nuclear factor-kappa B (NF-kB) signaling pathway (AID 651749; active means well fitted activation curve with a large enough effect in the signal ratio; the % refers to the signal ratio; further: series mostly up to about 77 µM; % of control where 0% means no effect); details: NF-kB-bla ME-180 cells, beta-lactamase FRET ratio, 16 h; activation: stronger effect = higher value
Method in brief: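 Incubation lasted 16 hr at 37C in 5% CO2 after 23 nL compound addition to ME-180 NF-kB-bla cells. Activation appears as beta-lactamase-mediated FRET loss.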

[20] = Cell Viability - LYMP1-002 - Assay at 40 hr (AID 994; active means well fitted curve in the direction sought with a large enough effect; an effect the other way counts as inactive or inconclusive;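 further: 0% = DMSO only and full inhibition = 92 µM tetraoctylammonium bromide; nearly all actives have a fitted effect of over 60% in size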)
Method in brief: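 Human lymphoblastoid cells, 2500/well in complete medium, were preincubated 5 hr at 37 C, then exposed to compounds for 40 hr at 37 C. Intracellular ATP was read by CellTiter-Glo luminescence after 30 min at room temperature; AC50 from Hill-equation fits.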

C[N+](C)(C)Cc1ccccc1
-16.9% and 15.9%: max response [8]
inactive: Potency [1] | Potency [2] | Potency [3] | Potency [4] | Potency [5] | outcome [6] | activation [7] -1.14% | Potency [9] | outcome [10] | Potency [11] | outcome [12] | outcome [13] | Potency [14] | Potency [15] | Potency [16] | outcome [17]

c1ccc(OP(Oc2ccccc2)Oc2ccccc2)cc1
inactive: outcome [18] | Potency [2] | Potency [3] | Potency [5] | activation [7] 10.9% and -3.42% | outcome [10] | Potency [11] | outcome [12] | outcome [13] | activation [19] -3.6% and -0.416% | Potency [15] | Potency [16] | outcome [17]

Cc1cccc(C#N)c1
inactive: outcome [18] | Potency [2] | Potency [3] | Potency [4] | Potency [20] | Potency [5] | outcome [6] | activation [7] -3.56% | Potency [9] | outcome [10] | outcome [12] | outcome [13] | activation [19] 0.885% | Potency [15] | outcome [17]
57%: max response [8]

O=NN(CCO)CCO
inactive: outcome [18] | Potency [2] | Potency [20] | Potency [5] | outcome [6] | outcome [10] | outcome [12] | outcome [13] | Potency [14] | Potency [15] | outcome [17]

CCOP(=S)(OCC)Oc1ccc([N+](=O)[O-])cc1
inactive: Potency [2] | Potency [4] | activation [7] 1.36% and 0.403% and 5.24% | Potency [9] | outcome [10] | Potency [11] | Potency [14] | activation [19] -1.46% and -0.889% and 0.819%
12.5% and -2.14%: max response [8]

Nc1c(Cl)c(Cl)nc(C(=O)O)c1Cl
inactive: outcome [18] | Potency [1] | Potency [2] | Potency [3] | Potency [20] | activation [7] -2.38% and -16.4% and -2.51% | outcome [10] | Potency [11] | Potency [14] | activation [19] -0.763% and -1.51% and -1.13% | Potency [15] | Potency [16] | outcome [17]

Cc1ccc([N+](=O)[O-])cc1C
inactive: Potency [3] | Potency [4] | Potency [5] | outcome [6] | Potency [9] | outcome [10] | Potency [11] | outcome [12] | outcome [13] | Potency [14] | activation [19] 0.21% and 0.188% | Potency [15] | Potency [16] | outcome [17]
-1.38%: max response [8]

Brc1ccc(Oc2cc(Br)c(Br)cc2Br)c(Br)c1
inactive: Potency [1] | Potency [2] | Potency [3] | Potency [20] | Potency [5] | Potency [9] | outcome [12] | outcome [13] | activation [19] 0.934% and 2.14% and 2.73%
18.7% and 4.79%: max response [8]

C=CC(N)=O
inactive: Potency [2] | Potency [3] | Potency [4] | Potency [20] | activation [7] -1.03% and 0.342% | Potency [9] | outcome [12] | outcome [13] | Potency [14] | activation [19] -0.549% and 0.0148% and 0.73% | Potency [15] | Potency [16] | outcome [17]
43.8% and 22.1%: max response [8]

C=CC(C)=O
6.99%: max response [8]
inactive: Potency [1] | Potency [2] | Potency [3] | Potency [20] | Potency [5] | outcome [6] | activation [7] -1.11% | Potency [9] | outcome [10] | Potency [14] | activation [19] 0.254% | Potency [15] | outcome [17]

CC(C)(C)OO
inactive: Potency [2] | Potency [4] | Potency [20] | Potency [9] | outcome [10] | Potency [11] | outcome [12] | outcome [13] | Potency [14] | activation [19] -0.974% and 0.475% | Potency [15] | Potency [16] | outcome [17]
26.2% and -4.41%: max response [8]

BrCCBr
inactive: Potency [2] | Potency [3] | Potency [5] | activation [7] 2.21% and 1.87% | Potency [9] | outcome [10] | Potency [11] | outcome [12] | outcome [13] | Potency [14] | activation [19] -0.199% and 0.87% | Potency [15] | outcome [17]
-6.18% and 14.8%: max response [8]

Clc1nc(Cl)nc(Cl)n1
inactive: outcome [18] | Potency [1] | Potency [20] | Potency [5] | activation [7] 2.08% and -5.01% | Potency [9] | outcome [10] | outcome [12] | outcome [13] | Potency [14] | activation [19] 0.499% and 0.444% | Potency [15]
-3.59% and 8.32%: max response [8]

C=C(C)C#N
active: Potency [5] 35.5 µM
inactive: outcome [18] | Potency [1] | Potency [2] | Potency [3] | Potency [4] | outcome [6] | outcome [12] | outcome [13] | outcome [17]

CC(C)(OO)c1ccccc1
-33%: max response [8]
inactive: outcome [18] | outcome [6] | activation [7] 1.9% and -7.5% | Potency [9] | outcome [10] | Potency [11] | outcome [12] | outcome [13] | Potency [14] | activation [19] -2.1% and -0.395% | Potency [15] | outcome [17]
active: Potency [1] 50.1 µM | Potency [3] 39.8 µM
